Only some compounds are listed: those with a hit (about 19% of all), similar ones and a draw of the others.
IL1B secr inh – inflammasome signaling inhibition, IL-1 beta readout. THP-1 LPS/ATP IL-1B secretion, AlphaLISA, 16 h; hits give low values. 4.7% of 360,000 active. activity change, % at 57.5 µM; in the data active means activity change below about -50%; inconclusive means mostly about -30% to -49%
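Secreted IL-1B measured by AlphaLISA bead assay after 16 h compound exposure of THP-1 cells; compounds (final up to 57.5 uM) added 1 h before LPS (250 ng/mL) and ATP (1.25 mM) stimulation; lower signal means less secretion.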
TDP1 inh – TDP1 (human) enzyme inhibition; Q9NUW8; recombinant TDP1, AlphaScreen DNA substrate cleavage; Potency, µM (series often up to 130 µM), actives largely listed as inhibitors; 0.28% of 350,000 active; further: nearly all actives have a fitted effect of over 40% in size
Target sequence (Q9NUW8 whole entry, looked up): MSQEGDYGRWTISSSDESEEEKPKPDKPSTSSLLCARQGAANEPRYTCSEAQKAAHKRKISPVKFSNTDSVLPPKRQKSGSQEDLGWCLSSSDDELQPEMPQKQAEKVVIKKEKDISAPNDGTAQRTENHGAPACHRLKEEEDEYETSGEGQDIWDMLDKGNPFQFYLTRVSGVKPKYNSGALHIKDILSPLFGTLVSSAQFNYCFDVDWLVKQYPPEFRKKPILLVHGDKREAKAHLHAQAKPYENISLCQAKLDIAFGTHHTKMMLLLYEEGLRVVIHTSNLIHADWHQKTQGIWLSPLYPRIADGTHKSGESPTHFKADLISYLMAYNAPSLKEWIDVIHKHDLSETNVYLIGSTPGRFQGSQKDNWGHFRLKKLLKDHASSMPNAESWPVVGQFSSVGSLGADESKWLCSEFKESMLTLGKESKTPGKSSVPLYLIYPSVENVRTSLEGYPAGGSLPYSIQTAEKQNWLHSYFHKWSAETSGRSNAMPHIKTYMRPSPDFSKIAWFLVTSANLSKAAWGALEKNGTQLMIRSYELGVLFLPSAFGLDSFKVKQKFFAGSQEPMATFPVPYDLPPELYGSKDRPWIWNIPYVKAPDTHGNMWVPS
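Here, a 5' biotin and 3' phosphotyrosine-FITC DNA oligonucleotide reports Tdp1 activity: intact substrate bridges AlphaScreen beads, while cleavage leaves a 3' phosphate and drops signal. All incubations at room temperature.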
TDP1 cell noCPT – qHTS for Inhibitors of human tyrosyl-DNA phosphodiesterase 1 (TDP1): qHTS in cells in absence of CPT. DT40 Tdp1-/- hTDP1 cells, no CPT, ATP luminescence, 48 h. Potency, µM (top dose mostly 46.2 µM), actives largely listed as inhibitors. 15% of 420,000 active; further: nearly all actives have a fitted effect of over 55% in size
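Seeded 400 DT40-hTDP1 cells/well (vehicle DMSO, no 20 nM CPT); pinned compounds; ≥48 hr at 37 °C; CellTiter-Glo luminescence as viability measure.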
ELG1 DNA repair – inhibitors of ELG1-dependent DNA repair in HEK293T cells. HEK293T ELG1-luciferase reporter, luminescence, 16 h; DNA damage induced by 5-fluorouridine. Potency, µM (highest dose often 46.1 µM), hits mostly inhibitors. 2.3% of 330,000 active; further: nearly all actives have a fitted effect of over 55% in size
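Overnight (16 hr) co-exposure of 2,000 cells/well to 5-fluorouridine and compound at 37 °C preceded detection. Luciferase was quantified via ONE-Glo luminescence; loss of signal denotes inhibition.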
Giardia killer – Giardia lamblia killing. Giardia lamblia trophozoite viability. activity change, % at 7.66 µM, hits read low. 0.15% of 340,000 active. AID 540267; in the data active means activity change below about -80%; inconclusive means between about -30% and that limit;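 further: parasites exposed to compound for two days anaerobically before the ATP read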
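Trophozoites 100 cells/well + cpd; 48 hrs, 37 deg C, anaerobic. ATPLite 1-Step added, 15-30 min RT, luminescence read (ATP-based viability).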
DT40 TDP1 CPT – DT40-hTDP1 cell growth loss with CPT; Potency, µM (titrated, usually from 46.2 µM), hits mostly inhibitors; 12% of 420,000 active; chicken DT40 Tdp1-/-;hTDP1 cells + 20 nM CPT, ATP luminescence, 48 h; further: nearly all actives have a fitted effect of over 55% in size
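Chicken DT40 Tdp1-/- cells stably complemented with human TDP1 were seeded at 400 cells/well in medium containing 20 nM camptothecin, exposed to pin-transferred compounds, and grown at 37 °C for at least 48 hr. Viability was read as ATP luminescence.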
Of the large screens only hits and unclear results are named; the others gave an inactive call. Unless noted, the call rests on the fitted dose curve; in most records, active means well fitted curve in the direction sought with a large enough effect; inconclusive means small, poorly fitted or top-dose-only effect, or another doubt; inactive means no such curve, though single readings can be large; an effect the other way counts as inactive or inconclusive.

Cc1cccc(CSCCNC(=O)C2CCN(S(=O)(=O)Cc3ccccc3)CC2)c1	none (no result: IL1B secr inh, ELG1 DNA repair, Giardia killer)
COc1ccc2sc(N(CCCN(C)C)C(=O)c3ccc(S(=O)(=O)N4CCCc5ccccc54)cc3)nc2c1	IL1B secr inh -83.5, TDP1 cell noCPT 16.4µM, ELG1 DNA repair inconclusive, DT40 TDP1 CPT inconclusive
COc1cc(NC(=O)C2=C(N3CCOCC3)/C(=C/c3ccc(Cl)cc3)CC2)cc(OC)c1OC	TDP1 cell noCPT 7.3µM, ELG1 DNA repair 16µM, DT40 TDP1 CPT 6.5µM
Nc1cc(N)cc(C(=O)OCC(=O)Nc2cc(S(=O)(=O)N3CCCCC3)ccc2Cl)c1	TDP1 cell noCPT inconclusive
Nc1ccnn1Cc1ccncc1	none
O=C1NC[C@H](Cc2ccc(O)cc2)N(C[C@@H]2CCCN2C[C@H](Cc2ccccc2)N2C[C@H](Cc3ccc(O)cc3)N(CC3CCCCCC3)C(=O)C2=O)C1=O	IL1B secr inh -56, TDP1 cell noCPT inconclusive, DT40 TDP1 CPT inconclusive (no result: TDP1 inh, ELG1 DNA repair, Giardia killer)
CCCC(C)(C)C(=O)N1CCC1(C)C(=O)NS(=O)(=O)c1cccc(Cl)c1 (stereo not given)	none (no result: TDP1 inh, ELG1 DNA repair, Giardia killer)
OCCNc1ncnc2c1ncn2[C@H]1CN(Cc2ccc(Cl)cc2)C[C@@H](CO)O1	TDP1 cell noCPT inconclusive (no result: TDP1 inh, ELG1 DNA repair, Giardia killer)
OC[C@@H]1CN(Cc2ccc3c(c2)OCO3)C[C@H](n2cnc3c(NC4CC4)ncnc32)O1	TDP1 cell noCPT 20.6µM, DT40 TDP1 CPT inconclusive (no result: TDP1 inh, ELG1 DNA repair, Giardia killer)
CCC(=O)OC1=CN(Cc2ccccc2)S(=O)(=O)c2ccccc21	none (no result: IL1B secr inh, ELG1 DNA repair, Giardia killer)
CCn1cc2nc(SCc3cccc(OC)c3)n(Cc3ccc(Cl)cc3)c(=O)c2n1	TDP1 cell noCPT 13µM, DT40 TDP1 CPT 16µM (no result: IL1B secr inh, ELG1 DNA repair, Giardia killer)
O=C(Oc1ccc(C(=S)N2CCOCC2)cc1)c1ccc([N+](=O)[O-])cc1[N+](=O)[O-]	none (no result: TDP1 inh)
O=C(Nc1c(-c2ccc(F)cc2)nc2ccccn12)c1ccccc1F	TDP1 cell noCPT inconclusive (no result: IL1B secr inh, ELG1 DNA repair, Giardia killer)
O=S(=O)(Nc1ccccc1N1CCOCC1)c1ccccc1C(F)(F)F	TDP1 cell noCPT 18.4µM, DT40 TDP1 CPT inconclusive
O=[N+]([O-])c1cc(S(=O)(=O)N2CCCCC2)ccc1NCc1cccc(Cl)c1	TDP1 cell noCPT 29µM
COc1ccc(NC(=O)c2cc(-c3cc(Cl)ccc3C)n[nH]2)cc1OC	IL1B secr inh -51.5, TDP1 cell noCPT inconclusive, DT40 TDP1 CPT inconclusive (no result: TDP1 inh, ELG1 DNA repair, Giardia killer)
COc1ccc(C2c3ccc(O)cc3Oc3ncn4nc(-c5ccccn5)nc4c32)cc1 (stereo not given)	ELG1 DNA repair inconclusive (no result: TDP1 inh)
Cc1cc(C)n(-c2cccc(C(=O)O)c2)n1	none
Nc1[nH]c(C(=O)c2ccccc2)c(-c2ccc(Br)cc2)c1C(=O)c1cccs1	TDP1 cell noCPT inconclusive (no result: TDP1 inh, ELG1 DNA repair, Giardia killer)
O=C(/C=C\c1ccccc1)NCC(=O)N/N=C/c1ccc(O)cc1O	TDP1 cell noCPT 8.2µM, DT40 TDP1 CPT 20.6µM
COc1ccc(C(=O)Nc2nc(-c3cccs3)cs2)cc1	IL1B secr inh -72.0, TDP1 cell noCPT inconclusive, DT40 TDP1 CPT inconclusive (no result: ELG1 DNA repair)
O=C(c1cc2ccc3cccnc3c2[nH]1)N1CCN(c2ccc(Cl)cc2)CC1	TDP1 cell noCPT inconclusive, DT40 TDP1 CPT inconclusive (no result: IL1B secr inh, ELG1 DNA repair, Giardia killer)
Cn1cccc1/C=N/NC(=O)c1sc2ccccc2c1Cl	ELG1 DNA repair inconclusive
CCOc1ccc(CCNC(=O)c2ccc(Cn3c(=O)c4cccn4c4cccnc43)cc2)cc1	TDP1 cell noCPT 20.6µM, DT40 TDP1 CPT 13µM (no result: IL1B secr inh, TDP1 inh, ELG1 DNA repair, Giardia killer)
COCc1c(C(=O)NC2CCCC2)cnn1-c1nccc(-c2cc(C)sc2C)n1	TDP1 cell noCPT inconclusive (no result: IL1B secr inh, TDP1 inh, ELG1 DNA repair, Giardia killer)
COCCNCC1C(Oc2ccc(Cl)cc2)C(=O)N1c1ccccc1C (stereo not given)	TDP1 cell noCPT inconclusive, DT40 TDP1 CPT inconclusive
COc1ccc(NC(=O)c2csnn2)cc1	none (no result: IL1B secr inh, ELG1 DNA repair, Giardia killer)
CC(=NCCc1c(C)[nH]c2ccc(OC(F)(F)F)cc12)C1=C(O)CC(c2ccccc2)CC1=O (stereo not given)	TDP1 cell noCPT 3.26µM, ELG1 DNA repair inconclusive, DT40 TDP1 CPT 4.61µM
CCCS(=O)(=O)NCc1c(C)ncc2c1CCN(C(=O)/C=C/c1ccccc1)C2	none (no result: IL1B secr inh, TDP1 inh, ELG1 DNA repair, Giardia killer)
O=C(N/N=C/c1ccccn1)c1ccccc1	TDP1 cell noCPT 18.4µM, ELG1 DNA repair inconclusive, DT40 TDP1 CPT inconclusive
